Assay results: PubChem BioAssay (NCI)
This is part of a sample that, as a whole, favours compounds with a hit. Of some 79,000 tested, about 15% had one in any assay. Values without a mark were called inactive. Active and inactive are the calls of the source. No stated cut-off is given here; in the data, active means growth inhibition above about 70%; inactive means the rest.

How the values were obtained:
[1] = NCI Yeast Anticancer Drug Screen. Data for the rad50 strain (AID 155);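 further: 0% = growth of vehicle-only cultures of the same strain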; conditions: S. cerevisiae rad50 strain growth inhibition; at 50.0 µM; stronger effect = higher value
Method in brief: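 Cells are treated with compound, grown, and their growth is then scored against vehicle-only cultures of the same repair-deficient yeast strain.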

[2] = NCI Yeast Anticancer Drug Screen. Data for the mec2-1 strain (AID 157); conditions: S. cerevisiae mec2-1 strain, at 50.0 µM, stronger effect = higher value
Method in brief: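 Cells of the genetically defined mec2-1 yeast strain are incubated with test compound. Inhibition of growth is calculated against vehicle-treated controls.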

[3] = NCI Yeast Anticancer Drug Screen. Data for the sgs1 mgt1 strain (AID 161);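 further: 0% = growth of cultures given vehicle only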; conditions: S. cerevisiae sgs1 mgt1 strain, at 50.0 µM, stronger effect = higher value
Method in brief: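 Genetically altered yeast, compound exposure, growth inhibition relative to vehicle.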

[4] = NCI Yeast Anticancer Drug Screen. Data for the cln2 rad14 strain (AID 165);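 further: 0% = growth equal to vehicle treated cultures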; conditions: S. cerevisiae cln2 rad14 strain, at 50.0 µM, stronger effect = higher value
Method in brief: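 The screen exposed genetically defined yeast (cln2 rad14) to test compounds and scored growth inhibition relative to vehicle-treated controls.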

[5] = NCI Yeast Anticancer Drug Screen. Data for the bub3 strain (AID 167); conditions: S. cerevisiae bub3 mutant strain, at 50.0 µM, stronger effect = higher value
Method in brief: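 Part of a panel of yeast mutants defective in DNA damage repair or cell cycle regulation. Each strain is grown with compound, and inhibition is calculated relative to solvent-treated cultures.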

[6] = NCI Yeast Anticancer Drug Screen. Data for the mlh1 rad18 strain (AID 175); conditions: S. cerevisiae mlh1 rad18 strain growth inhibition; at 50.0 µM; stronger effect = higher value
Method in brief: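 Compound-treated yeast growth, normalised to vehicle controls. Strain bears defined DNA repair mutations.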

SMILES | growth inhibition [1] [%] | growth inhibition [2] [%] | growth inhibition [3] [%] | growth inhibition [4] | growth inhibition [5] [%] | growth inhibition [6] [%]
O=[N+]([O-])c1ccccc1N/N=C/c1ccccc1 | -10.2 | 7.1 | 2.6 | -65.9% | 8.35 | 10.8
Nc1nc2c(C(=O)N3CCCC3)nnn2c2cccc(Cl)c12 | -4.45 | -11.7 | 17 | 18.3% | 9.9 | 0.05
CCC(C)(CC(=O)O)CC(=O)O | -13.9 | 7.45 | -15.7 | 0.85% | 2.7 | 5.3
CCCCOc1cc(C(=O)O)ccc1[N+](=O)[O-] | -10.7 | -19.4 | -10.3 | -5.75% | -19.2 | -3.1
Cc1cc(N(CCC#N)CCC#N)ccc1N=Nc1ccc(C(=O)O)cc1 | -30.9 | -34.6 | -13.7 | -1.15% | -2.9 | -25
CCCC(=O)OC(C)CC(C)C (configuration not stated) | 6 | -13.7 | -12.2 | -10.8% | 2.2 | 1.95
COC(=O)Cc1nn2c(nc1=O)sc1ccc3ccccc3c12 | -16.7 | -3.05 | 3.3 | 1.25% | -3.8 | -17.2
Nc1nc(-c2ccccc2)cc(-c2cc(-c3ccccc3)nc(N)n2)n1 | 12.8 | -8.35 | -18.9 | -1.5% | -5.95 | 10.3
N#CCCCCCCCCCC#N | -18.9 | -36 | -47.4 | 25.9% | -52.5 | 11.4
Cn1c(=O)c2nc3sc4c(n3c2n(C)c1=O)C(=O)c1ccccc1C4=O | -17 | 21.4 | 11.2 | -11.2% | -11 | 25.4
CC(C)(C)CC(C)(C)N(CSc1ccc2ccccc2c1)CSc1ccc2ccccc2c1 | 20.9 | 4.55 | 21.1 | 13.6% | -0.45 | 17.6
CCCC(=O)c1ccc2c(ccc(=O)n2C)c1 | 12.2 | -8.75 | -5.2 | 38.1% | 28.8 | 15.9
Nc1nc2ccc3ccccc3c2c(=O)[nH]1 | -4.35 | 2.35 | -1.55 | -10.1% | -15.6 | 12.7
N.N.N.N.N.O=C([O-])c1nn[n-]n1.[Cl-].[Co+3] | -0.8 | -1.1 | 7.15 | 23.4% | 3.75 | -7.5
O/N=C1/CCSc2ccccc21 | 21 | -8.9 | 17.1 | 16.2% | 28.4 | 8.25
O=C(Nc1ccccc1)OC1C=CC2CCC1C2 (configuration not stated) | 7.75 | 3.35 | 38.6 | 12.8% | 17.8 | 58.3
Cc1nc2c(=O)[nH]c(N)nc2[nH]c1=O | -10 | -4 | -6.15 | -30.4% | -13.8 | 2.3
CCCCCCCCCCNC(=O)C(OC(C)=O)C(OC(C)=O)C(OC(C)=O)C(COC(C)=O)OC(C)=O (configuration not stated) | 29.4 | 12.6 | 19.3 | 32.1% | 10.2 | 40.4
COc1cc2c(cc1C/C=C/c1cc(OC)c(OC)c(OC)c1)OCO2 | -1.95 | -3.1 | 22.8 | -1.65% | 8.55 | 12.2

SMILES | growth inhibition [1] [%] | growth inhibition [2] [%] | growth inhibition [3] [%] | growth inhibition [4] | growth inhibition [5] [%] | growth inhibition [6] [%]
C/C=C(/C)C(=O)O[C@H]1C(C)=C[C@]23C(=O)[C@@H](C=C(COC(C)=O)[C@@H](O)[C@]12O)[C@H]1[C@@H](C[C@H]3C)[C@@]1(C)OC(=O)/C(C)=C\C | 58.7 | 60.4 | 60.6 | 76.3% (active) | 56.8 | 59.2
NC(=O)c1nc2ccccc2nc1Nc1ccc(Cl)cc1Cl | 29 | 10.2 | 7.55 | -0.9% | 13 | 23.2
C=C(c1nc2ccc(Cl)cc2[nH]c1=O)C(O)c1ccc(C(O)C(=O)c2nc3ccc(Cl)cc3[nH]c2=O)cc1 (configuration not stated) | 5.85 | 4.55 | -15.6 | -68.8% | -1.4 | 9.05
CN1C(=O)N(C)C2(CCN(CC(CC3OCCO3)c3ccc(F)cc3)CC2)C1=O (configuration not stated) | -15.8 | 7.85 | 0.4 | 2.5% | -6.8 | -1.55
COc1ccc2ccc3c(OC(C)=O)ccc(CCN(C)C(C)=O)c3c2c1OC(C)=O | 19.1 | 25.9 | 18.9 | 31.5% | 2.25 | 4.85
CN1CCCCC1CCO (configuration not stated) | -1.4 | 6.7 | -11.2 | 15.9% | 3.25 | 14.1
Nc1cc2c(cn1)[nH]c1ccccc12 | 2.9 | -14.8 | -13.8 | -16.4% | 5.6 | -2.35
O=[N+]([O-])c1ccc(NC(CO)C(O)C(O)C(O)CO)c([N+](=O)[O-])c1 (configuration not stated) | 12.3 | -4.85 | -0.85 | -6.45% | 3.2 | -7.4
CN1C(=O)c2ccccc2CC12c1ccccc1C(=O)N2C (configuration not stated) | 2.8 | -13.6 | 22.9 | -0.55% | 15.9 | 4.45
N#Cc1nc(CC(=O)/C=C/c2ccccc2)c(CC(=O)/C=C/c2ccccc2)nc1C#N | 3.7 | 13.7 | 8.05 | 16.3% | 1.3 | 21.3
CN1CCCn2c(nc3ccccc3c2=O)C1 | -1.4 | -4.65 | -5.55 | 14.5% | -0.5 | -4.35
CC(C)CC(NC(=O)C(COC(C)(C)C)NC(=O)C(CSC(c1ccccc1)(c1ccccc1)c1ccccc1)NC(=O)OC(C)(C)C)C(=O)OC(C)(C)C (configuration not stated) | -16.1 | 11.9 | -1.75 | -16.6% | -13.9 | 8.05
CC(=O)Nc1ccc(S(=O)(=O)NNC(=O)C(=O)Nc2cccc(Cl)c2)cc1 | -12.5 | -21.4 | -18.2 | 16.4% | -0.1 | -1.6
CCC12CCCN(Cc3ccccc3)C1c1c([nH]c3ccccc13)C(C(=O)OC)C2 (configuration not stated) | 11.8 | -2.25 | 17.6 | 13.7% | -0.25 | 2.3
COCn1cnc2c(=O)n(-c3ccc(OC)cc3)c(=S)n(-c3ccc(OC)cc3)c21 | 21.1 | -13.7 | -28.9 | -2.65% | -21.4 | -53.1
CCCCCCCCCC(C)=O | -9.8 | -4.4 | -16 | -17.9% | 4.45 | -12.2
c1ccc2c(c1)Cc1c(Cc3csc4ccccc34)ccc3cccc-2c13 | -14.2 | -22.4 | -4.1 | 13.3% | -5 | -15.2
CCc1c(CNc2ccc(C(=O)NC(CC(=O)O)C(=O)O)cc2)ccc2nc(N)nc(N)c12 (configuration not stated) | 5.5 | -0.5 | 11.9 | 2.85% | -4 | 5.6
